# MEKK3 PB1 HTS: MEKK3-MEK5 PB1 interaction, increase or decrease; Q99759; 290,000 compounds, 1.4% hits; AID 1529; binding response (% of control), % at 10 µM; bead-based flow cytometry, Alexa488-MEK5 binding to MEKK3; actives lie on both sides; 0 = blocked by unlabeled MEK5, 100 = vehicle;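 active = binding response more than 3 SD above or below the average of its plate-row segment, actives on both sides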;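 note: Alexa488 bead fluorescence after subtracting the streptavidin-only scavenger bead signal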
# Target sequence (Q99759 whole entry, looked up): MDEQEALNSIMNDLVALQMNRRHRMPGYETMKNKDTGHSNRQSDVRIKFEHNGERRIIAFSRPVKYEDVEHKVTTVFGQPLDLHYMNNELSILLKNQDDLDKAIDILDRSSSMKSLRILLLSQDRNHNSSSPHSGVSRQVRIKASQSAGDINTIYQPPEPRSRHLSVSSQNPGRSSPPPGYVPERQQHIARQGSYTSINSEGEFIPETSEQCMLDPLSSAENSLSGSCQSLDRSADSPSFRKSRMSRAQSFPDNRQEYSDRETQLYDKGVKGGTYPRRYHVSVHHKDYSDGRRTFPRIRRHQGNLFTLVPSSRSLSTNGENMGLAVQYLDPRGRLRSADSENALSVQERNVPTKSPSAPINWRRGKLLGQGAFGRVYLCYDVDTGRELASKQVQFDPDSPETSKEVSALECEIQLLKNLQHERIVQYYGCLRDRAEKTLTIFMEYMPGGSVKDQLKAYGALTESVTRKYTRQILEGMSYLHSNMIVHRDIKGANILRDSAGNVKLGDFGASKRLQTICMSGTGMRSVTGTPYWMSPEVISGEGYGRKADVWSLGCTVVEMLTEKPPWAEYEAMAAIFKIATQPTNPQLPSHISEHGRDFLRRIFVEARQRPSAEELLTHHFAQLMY
# MEKK2wt PB1 HTS: raises or lowers MEK5 binding to wildtype human MEKK2 PB1 domain. 290,000 compounds, 1.1% hits. binding response (% of control), % at 10 µM. bead flow cytometry, Alexa488-MEK5 binding to MEKK2 WT; actives lie on both sides. AID 1531; in the data active = binding response below about 67% or above about 130%
# MEKK2mut PB1 HTS: signal of MEK5 binding to mutant human MEKK2 PB1 domain. bead flow cytometry, Alexa488-MEK5 binding to MEKK2 mutant. AID 1530. percent response, % at 10 µM. 290,000 compounds, 0.35% hits; in the data active = percent response above about 24%, passing the limit was not always enough
# CendR NRP1 mod: NRP-1/CendR interaction modulation; O14786; FAM-RPARPAR peptide binding to NRP-1, fluorescence polarization; inhibition, % at 25 µM; 360,000 compounds, 0.85% hits; AID 602438;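 active = inhibition or corrected inhibition above about 18%, plus a signal ratio from 0.5 to 1.5, limit read from the data, passing the limit was not always enough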
# SKN-1 inh: blocks SKN-1 activity in C. elegans; C. elegans VP596 Pgst-4::GFP/RFP ratio, acrylamide-induced, 24 h; inhibition, % at 21.8 µM; AID 624304; 360,000 compounds, 0.49% hits;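 active = interference check ratio from 0.5 to 1.5 plus GFP to RFP signal ratio inhibition reaching or exceeding a fixed threshold, cut at about 30% in these data, passing the limit was not always enough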
# * = called active by the depositor; x = no result given; [ ] = dose if it differs, or a comment. Only some compounds are listed: those with a hit (about 3.2% of all), similar ones and a draw of the others.
SMILES,MEKK3 PB1 HTS,MEKK2wt PB1 HTS,MEKK2mut PB1 HTS,CendR NRP1 mod,SKN-1 inh
CCOC(=O)[C@]12CCC=C1N(CCC1=CCCCC1)C(=O)[C@H](CC(=O)NCc1cccs1)C2,x,x,x,3,-2
CCn1cc(C2=NC(C(C)C)CO2)c2ccccc21 (stereo not drawn),114,110,5,4,2
Cc1cc(C)n(CCCN2CCC(C(=O)Nc3cccc(-c4cccc(F)c4)c3)CC2)n1,109,158*,25*,6,4
COCCNC(=O)/C(C#N)=C/c1c(N2CCN(c3cccc(Cl)c3)CC2)nc2c(C)cccn2c1=O,105,100,7,19*,7
CC1=C(C(=O)N2CCOCC2)CC(CC(=O)NCCc2ccccn2)C(=O)N1Cc1ccc(F)cc1 (stereo not drawn),x,x,x,1,11
O=C1c2ccccc2-c2cccnc21,96,104,2,5,-21
Cc1ccc(S(=O)(=O)N2CCCCC2)cc1NC(=O)CSCC(=O)O,89,96,-9,59*,1
Cn1cccc1/C=C1\SC(=S)N(NC(=O)c2ccccc2)C1=O,87,83,-3,-61,38*
CCC1OC2(C)OC(=N)C1(C#N)C(C#N)(C#N)C2c1ccccc1 (stereo not drawn),112,105,-1,-15,47*
CN(C)c1ccc(N=Nc2cccc(F)c2)cc1,105,105,7,6,34*
COc1cc(OC)c(-c2c3cc(O)c(=O)cc-3oc3cc(O)c(O)cc23)cc1OC,100,88,-2,135,67
COc1ccc(C(C(=O)NC(C)(C)C)N(C(=O)CCC(=O)Nc2cc(C)on2)c2c(C)cccc2C)cc1 (stereo not drawn),101,101,3,31*,23
O=C(CN1CCN(Cc2ccccc2Cl)C1=O)NCCCN1CCOCC1,100,100,0,-1,-5
CC(C)(C)OC(=O)C[C@H]1C/C=C\C[C@H](CC(=O)N(CCO)Cc2ccccc2)C(=O)NCCOC1=O,x,x,x,29*,3
NS(=O)(=O)c1ccc(CCNC(=O)CNC(=O)c2ccc(Br)o2)cc1,x,x,x,19*,5
O=C(NCCC1=CCCCC1)c1ccc(=O)oc1,106,101,-2,51*,-20
N#Cc1c(-c2ccc(Cl)cc2)nc2n(c1=O)CCCS2,105,108,8,-8,12
Cn1c(=O)c2c(ncn2CC(COCc2ccccc2)OCc2ccccc2)n(C)c1=O (stereo not drawn),97,101,-1,30*,-2
CCN(CC)CCNC(=S)Nc1ccc2nc(N3CCCC3)cc(C)c2c1,112,103,-2,9,-2
CC(C)C[C@H](NC(=O)c1[nH]cnc1C(=O)N[C@@H](Cc1ccccc1)C(=O)OCc1ccccc1)C(=O)OCc1ccccc1,101,91,-10,20*,-6
COc1ccc(/C(C)=N/NC(=O)CNC(=O)/C=C\c2ccccc2OC)c(OC)c1,97,99,-6,4,37*
CC(C)(C)NC(=O)CN(C(=O)CCC(=O)Nc1nccs1)c1cccc(C(F)(F)F)c1,101,106,5,2,35*
Cc1ccnc(N2CCC(C(=O)Nc3ccc4c(c3)OCCO4)CC2)n1,92,82,-9,25*,5
Cc1ccc(S(=O)(=O)c2nnn3c2nc(NC2CCN(Cc4ccccc4)CC2)c2ccccc23)cc1C,111,176*,30*,-10,-8
C[C@H]1CN([C@@H](C)CO)C(=O)CCCn2cc(nn2)CO[C@@H]1CN(C)C(=O)Nc1ccc(N2CCN(C)CC2)cc1,x,x,x,21*,-1
SMILES,MEKK3 PB1 HTS,MEKK2wt PB1 HTS,MEKK2mut PB1 HTS,CendR NRP1 mod,SKN-1 inh
COc1ccc2oc(=O)c(/C(N)=N/NC(=O)c3ccncc3)cc2c1,103,109,6,-10,38*
CCOc1ccc(C(=O)NCC(=O)NCCSc2ccc(Br)cc2)cc1OCC,x,x,x,23*,3
Cc1ccc(C)n1-c1nnc(N2CCC(C(=O)NCCCN3CC(C)CC(C)C3)CC2)s1 (stereo not drawn),101,102,0,0,16
CC1CCCN(CC(=O)Nc2ccc(S(=O)(=O)N3CCCC3)cc2)C1 (stereo not drawn),102,103,-1,-8,5
COc1ccccc1C(=O)NCCCNC(=O)c1cccnc1,100,96,-5,33*,27
O=C(NCc1cccc(Cl)c1)c1ccc(-n2cncn2)c2ccoc12,x,x,x,7,5
CC1(C(=O)N2CCCCC2)CCN1C(=O)Cc1ccc(-c2ccccc2)cc1 (stereo not drawn),x,x,x,-4,16
Cc1ccc(C)c(NC(=O)NNS(=O)(=O)c2ccc(C)c(C)c2)c1,97,96,-5,-6,4
C/C=C/c1ccc(OCCCCOc2ccccc2C(C)=O)c(OC)c1,89,96,-1,-7,4
CC(SC(=S)N1CCCC1)C(=O)O (stereo not drawn),98,94,-12,36*,-1
CCCNC(=O)C1(C)CCN(Cc2ccc3ccccc3c2Br)C1 (stereo not drawn),x,x,x,-6,1
Cc1cc(C)c(NC(=O)CN(C)C(C)C(=O)N2CCc3ccccc32)c(C)c1 (stereo not drawn),x,x,x,8,-19
COc1ccc(OCCN2CCC(C(=O)NC(C)c3cccc4ccccc34)CC2)cc1 (stereo not drawn),x,x,x,-24,-10
Cn1c(N)c(C(=O)COC(=O)C2(c3ccccc3F)CCCC2)c(=O)n(C)c1=O,100,100,10,32*,8
Cc1[nH]c2ccccc2c1CN1CCN(c2ccccn2)CC1,101,101,1,13,12
CCOP(=O)(OCC)c1nc(-c2ccccc2Cl)oc1N1CCOCC1,104,102,-1,4,9
c1cc2c(nn1)CCc1nonc1-2,98,106,5,-5,44*
CCn1c(SCC(=O)c2ccc(Cl)cc2)nnc1-c1ccoc1C,109,106,6,3,1
Cc1cc(-n2nc(C)cc2C)nc(NS(=O)(=O)c2ccccc2Cl)n1,101,21*,34,-16,29
CC1(C(=O)NS(=O)(=O)c2ccc(F)cc2F)CCN1C(=O)c1ccccc1CCc1ccccc1 (stereo not drawn),x,x,x,-3,2
O=C(NC(=O)N1CCCCC1)c1ccccc1,104,101,4,26*,-11
CCOC(=O)C1(C)CCCCN1C(=O)c1ccc(F)c(C)c1 (stereo not drawn),x,x,x,2,6
Cc1ccccc1S(=O)Cc1ccc(C(=O)N2CCN(C(=O)c3ccco3)CC2)o1 (stereo not drawn),100,101,4,8,35*
CN(Cc1ccccc1F)c1cc2c(c3c1ccn3C)C1CCC2C1 (stereo not drawn),x,x,x,5,9
Cc1ccc(C(=O)NCC(=O)Nc2cccc(C(F)(F)F)c2)cc1,104,106,1,7,4
Cc1c(C(=O)NCc2ccc(C#N)cc2)sc(=O)n1Cc1ccccn1,x,x,x,2,-19

# Screening data deposited in PubChem BioAssay by several laboratories.
